D1 antagonist: Antagonist of Human D 1 Dopamine Receptor: qHTS | HEK293 TREx D1 cells, calcium flux, dopamine EC80; stronger effect = lower value | 360,000 compounds, 3.2% hits | activity change, negative = inhibition, % at 10 µM | AID 504652, 2011 | D(1A) dopamine receptor (Homo sapiens), P21728; in the data active = activity change below about -30%; also: % is scaled to controls: 0 for no effect and ±100 for the full control effect
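Using tetracycline-induced force-coupled D1 Hek293 cells and a calcium dye, signals were followed for 180 s after compound, then for 180 s after EC80 dopamine, to detect inhibitors.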
D1 PAM: Potentiators of Human D1 Dopamine Receptor: qHTS. D(1A) dopamine receptor (Homo sapiens), P21728. HEK293 TREx D1 cells, calcium flux, dopamine EC20 potentiation. potentiation, % at 10 µM. 360,000 compounds, 0.036% hits. AID 504651, 2011; in the data active = potentiation above about 30%; also: 0% is about no effect
DRD3 antagonist: qHTS of D3 Dopamine Receptor Antagonist: qHTS; D(3) dopamine receptor (Homo sapiens), P35462; D3R cells, DiscoveRx beta-arrestin luminescence, antagonist mode; stronger effect = lower value; max response, negative = inhibition, %; 360,000 compounds, 2.5% hits; AID 652054, 2013; in the data active = max response below about -50%; inconclusive = no clear call, values can overlap the other calls; also: % is scaled to controls: 0 for no effect and ±100 for the full control effect
Target sequence (P35462 whole entry, looked up): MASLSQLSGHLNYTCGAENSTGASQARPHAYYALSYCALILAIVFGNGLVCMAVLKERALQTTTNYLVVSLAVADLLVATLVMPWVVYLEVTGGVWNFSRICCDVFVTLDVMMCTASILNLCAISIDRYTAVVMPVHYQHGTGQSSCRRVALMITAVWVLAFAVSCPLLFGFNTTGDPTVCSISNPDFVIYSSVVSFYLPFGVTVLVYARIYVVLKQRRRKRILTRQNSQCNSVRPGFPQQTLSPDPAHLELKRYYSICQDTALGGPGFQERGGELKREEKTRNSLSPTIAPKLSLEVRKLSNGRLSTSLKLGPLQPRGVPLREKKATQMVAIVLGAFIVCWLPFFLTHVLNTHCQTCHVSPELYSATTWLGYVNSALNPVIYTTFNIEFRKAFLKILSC
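Cells plated overnight at 1500 cells/well, then exposed to library compounds with dopamine controls for 90 minutes at 37 degrees C. DiscoveRx reagent added for 30–60 minutes at room temperature; luminescence read, quantitative HTS format.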
DRD3 agonist: qHTS of D3 Dopamine Receptor Agonist: qHTS; D(3) dopamine receptor (Homo sapiens), P35462; D3R DiscoveRx beta-arrestin cells, luminescence, 90 min; max activation, %; 410,000 compounds, 0.58% hits; AID 652048, 2013; in the data active = max activation above about 30%; also: 0% is about no effect
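Cells at 1500/well, incubated overnight, then treated with pinned compounds (dopamine as control) for 90 min at 37 degrees C. DiscoveRx reagent added for 30 - 60 minutes at room temperature; luminescence read.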
D1 agonist: Allosteric Agonists of the Human D1 Dopamine Receptor: qHTS. D(1A) dopamine receptor (Homo sapiens), P21728. HEK293 T-REx D1 cells, calcium flux, agonist mode. activation, % at 2 µM. 360,000 compounds, 1% hits; in the data active = activation above about 30%; also: 0% is about no effect
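Inducible HEK293 T-REx D1 cells, force-coupled to calcium signalling, were plated at 4000 cells/well with tetracycline and held overnight at 30 C. After no-wash calcium dye loading, compound-evoked calcium rise over 180 s flagged agonists.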
* = called active by the depositor; ? = inconclusive; / = no result shown. Rows were chosen to be rich in hits. Some 6% of all compounds tested hit in one or more screens of this group.

SMILES	D1 antagonist	D1 PAM	DRD3 antagonist	DRD3 agonist	D1 agonist
COCc1ccc(CN2CCC(CO)(CC3CCCCO3)CC2)o1 (stereo not drawn)	-40*	-6	3	-9	1
O=C(O)c1cccnc1C(=O)N1CCc2c([nH]c3ccccc23)C1C(F)(F)F (stereo not drawn)	13	0	-7	3	2
CC(C)(C)c1ccc(OCC(O)CN2CCc3ccccc3C2)cc1 (stereo not drawn)	/	/	-119*	-21	/
Cc1[nH]c2ccc(C(=O)OCC(=O)Nc3cccc(S(N)(=O)=O)c3)cc2c1C	-6	5	0	0	0
O=C1CN(C(=O)c2cccc(Br)c2)C(c2ccccc2)c2cc(Cl)ccc2N1 (stereo not drawn)	15	-1	/	2	6
O=C(NCC1CCN(Cc2ccccc2F)CC1)Nc1ccc(F)c(Cl)c1	-15	-5	/	-18	24
COc1cc(/C=C/c2ccc3cccc(O)c3n2)cc(OC)c1OC	-10	-3	-64*	-27	0
CCOC(=O)C1=C(C)NC(C)=C(C(=O)OCC)C1C(=O)OCC(=O)N(C)C	-60*	-2	14	8	0
Cc1cc(O)ccc1NC(=O)CCN1C(=O)c2ccc([N+](=O)[O-])cc2C1=O	-12	5	4	-2	4
COc1ccc(NC(=O)CN2C(=O)CC(C)(C)S(=O)(=O)c3ccccc32)cc1	-33*	-8	12	6	1
Cc1ccc[n+](CC(=O)c2ccc(Br)cc2)c1C	-6	-1	2	-3	1
Cc1cc(OCCN2CCCC2)ccc1[N+](=O)[O-]	-5	-2	-63*	-23	6
CCN(CC)CCNC(Cc1ccccc1)c1cccc(OC)c1 (stereo not drawn)	/	/	-6	-18	/
O=[N+]([O-])c1ccccc1S(=O)(=O)N1CCN(C2CCCC2)CC1	-11	6	-59*	-27	0
Cc1ccccc1C(=O)c1cccn1CC(=O)NCCCN1CCCCC1	15	0	-21	-15	-1
O=[N+]([O-])c1cccc(S(=O)(=O)NCCNS(=O)(=O)c2cccc([N+](=O)[O-])c2)c1	/	/	/	1	/
CN(C)c1ccc(CNC(=O)C2(C)Cc3c(-c4cccc(C(F)(F)F)c4)ccnc3O2)cc1 (stereo not drawn)	/	/	-84*	-12	/
CN(C)c1ccc(C(CNC(=O)c2ccc(C(C)(C)C)cc2)N2CCCC2)cc1 (stereo not drawn)	-9	3	/	-17	38*
O=C(Nc1cccc(C(F)(F)F)c1)Nc1cccs1	-44*	-7	/	7	25
Fc1cccc(Cc2c(-c3ccco3)nc3c(Cl)cc(C(F)(F)F)cn23)c1	/	/	-1	-10	/
CCOC(=O)Cn1c(=O)n(CC2CCCO2)c2nc(-c3c(F)cccc3Cl)nc(C(N)=O)c21 (stereo not drawn)	1	1	/	7	2
CCOC(=O)[C@H]1[C@H]2COc3ccc(OC)cc3[C@@H]2N2C(=O)c3cc(OC)ccc3NC(=O)[C@@]12C	-3	-3	0	5	1
C[C@@H](CN1CCC[C@H]1CN1C(N)=NC[C@@H]1Cc1ccccc1)N1C[C@@H](Cc2ccccc2)N(CCc2ccc(Cl)c(Cl)c2)C1=N	/	/	-53*	-48	/
O=C(Nc1cccc([N+](=O)[O-])c1)C1C2CCCCC21 (stereo not drawn)	-9	-1	2	-8	11
COc1cc(NC(=O)C/C(C)=N/NC(=O)c2cccc(O)c2)c(OC)cc1Cl	-7	3	-51*	-17	2
SMILES	D1 antagonist	D1 PAM	DRD3 antagonist	DRD3 agonist	D1 agonist
CCCC(=O)OCCNc1cc(Sc2nc3ccccc3[nH]2)c2nonc2c1[N+](=O)[O-]	-49*	-10	-83*	-16	0
Oc1ccc(CCNCCCCCCNCCc2ccccc2)cc1O	/	/	/	1	/
COc1ccc(Br)cc1S(=O)(=O)N1CCN(S(=O)(=O)c2ccc3c(c2)OCCO3)CC1	6	2	/	/	2
O=C(CSc1nnnn1-c1cccc2ccccc12)Nc1ccc(C(=O)O)cc1	21	-2	11	11	9
O=C(Nc1ccc(Cl)cc1Cl)c1cccc(N2C(=O)C=CC2=O)c1	-20	-9	-85*	-6	11
O=C(O)c1ccccc1NS(=O)(=O)c1ccc2c(c1)OCCO2	0	-2	-16	-1	0
O=C(Nc1cccc(C(F)(F)F)c1)Nc1ccc2snnc2c1	-69*	-3	/	5	37*
COC(=O)c1[nH]c2cc(OC)ccc2c1NC(=O)CCN1CCN(c2ccccc2)CC1	/	-5	-76*	-3	1
CC(Sc1ncn[nH]1)C(=O)Nc1cc(C(F)(F)F)ccc1Cl (stereo not drawn)	-20	-2	-21	-8	1
Cc1ccc(NS(=O)(=O)c2ccc3c(c2)oc(=O)n3C)cc1	-3	0	-17	-3	12
O=c1oc(-c2ccccc2)nc2c1cnn2-c1ccccc1	-4	-1	8	-14	5
Cc1ccccc1OCC(O)CN1CCC(C)CC1 (stereo not drawn)	-5	-10	-60*	-12	3
Cc1cccnc1C(NC(=O)C1CCN(Cc2ccc(Cl)cc2)CC1)c1ccccc1 (stereo not drawn)	/	/	-102*	-29	/
CN(c1ccc(C(=O)Nc2ccc(CC#N)cc2)cc1)S(C)(=O)=O	-34*	-3	11	1	3
CCOc1ccc(NC(=O)Cn2c(=O)oc3cc(S(=O)(=O)NC4CCCC4)ccc32)cc1	19	-2	/	1	0
O=C1C(Cl)=C(N2CCCCCC2)C(=O)N1c1ccc(Cl)cc1	6	6	0	-5	3
COc1ccc(NC(=S)c2ccncc2)cc1	-7	2	-9	-10	5
O=C(CCc1ccccc1)NCC1(c2ccccc2)CCCC1	4	3	-8	-6	3
Cc1nc(-c2ccc(OCC(C)C)c(C#N)c2)sc1C(=O)O	/	/	/	-3	/
CCOCCCNC(=O)c1oc2ccc3c(c2c1C)C(O)CC(C)(C)O3 (stereo not drawn)	0	-2	8	4	3
OCCN1CCN(c2cc(-c3ccc(CO)cc3)nc3ccnn23)CC1	/	/	?	-7	/
CC(CN(C)C)CN1c2ccccc2Sc2ccccc21 (stereo not drawn)	-89*	-1	0	0	38*
Cc1cccc(C)c1NC(=O)CSc1nc2ccccc2c2nc(CCc3c(C)n[nH]c3C)nn12	-46*	0	/	10	2
O=C(CSc1nc2ccccc2c(=O)n1NC(=O)Cc1ccccc1)NCc1ccccc1	-32*	-9	17	11	6
Clc1ccc(CSc2nnc(-c3ccncc3)s2)cc1	-23	3	-3	-2	2
